# According to PubChem BioAssay (Tox21):
# “And” between values parts separate entries of the source, which are not always exact repeats. Equal entries are not always repeated. Results filed as inconclusive are left out. A call without a number means that no potency is given here. Some compounds were tested as several samples or in several runs, with calls that do not always agree. The source made the active and inactive calls. Unless noted, calls follow the shape of the dose curve; as a rule, active = well fitted curve in the direction sought with a large enough effect in the repeat runs; inconclusive = weak or mixed curves; inactive = no such curve, though single readings can be large; an effect the other way counts as inactive or inconclusive.
# What was measured:
# [1] = qHTS assay to identify small molecule agonists of the endoplasmic reticulum stress response signaling pathway - cell viability counter screen (AID 1159517; calls by dose curve; also: nearly all actives have a fitted effect of over 50% in size; also: potency is read from the fitted curve at half-maximal effect)
# How it was run: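 Counter-screen wells were identical to the reporter wells. Cells were plated at 1,500 per well and dosed for 5 hr, then read for luminescence 30 min after CellTiter-Glo addition.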
# [2] = qHTS assay to identify small molecule antagonists of the retinoid-related orphan receptor gamma (ROR-gamma) signaling pathway - cell viability counter screen (AID 1159520); also: nearly all actives have a fitted effect of over 50% in size; also: potency is read from the fitted curve at half-maximal effect
# How it was run: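 Tet-on ROR gamma CHO cells were given compounds for 2 hr, then doxycycline hyclate at 1 uM final, and incubated 16 hr at 37 C. Viability was measured as ATP content by CellTiter-Glo luminescence.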
# [3] = qHTS assay to identify small molecule agonists of the AP-1 signaling pathway - cell viability counter screen (AID 1159525; calls by dose curve; also: nearly all actives have a fitted effect of over 55% in size; also: potency is read from the fitted curve at half-maximal effect)
# How it was run: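 AP-1-bla ME-180 cells in Opti-MEM with 0.5% dialyzed FBS, compound exposure 5 h at 37 C in 15-point titration. Viability read in the same wells as ATP content by CellTiter-Glo luminescence, normalised to tetra-n-octylammonium bromide and DMSO controls.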
# [4] = qHTS assay to identify small molecule agonists of the RXR signaling pathway - cell viability counter screen (AID 1159529); also: nearly all actives have a fitted effect of over 50% in size; also: potency is read from the fitted curve at half-maximal effect
# How it was run: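 RXR-alpha-UAS-bla HEK 293T cells in medium with 2% charcoal-stripped FBS were preincubated 5 hr, then exposed to compounds for 16 hr at 37 C. Viability was read as CellTiter-Glo luminescence after 30 min at room temperature.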
# [5] = qHTS assay to identify small molecule antagonists of the retinoid acid receptor (RAR) signaling pathway - cell viability counter screen (AID 1159551); also: nearly all actives have a fitted effect of over 35% in size; also: potency is read from the fitted curve at half-maximal effect
# How it was run: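 Cytotoxicity counter screen in C3RL4 cells: 6 h compound exposure with 1 uM retinol (final), viability from cellular ATP by luminescence.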
# [6] = qHTS assay to identify small molecule antagonists of the estrogen related receptor (ERR) signaling pathway - cell viability counter screen (AID 1224818); also: potency is read from the fitted curve at half-maximal effect;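 also: viability measured after 17.5 h of compound exposure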; as to viability change, negative = cytotoxic: series mostly up to about 46 µM
# How it was run: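 Cells carrying the ERR pathway reporter were seeded and incubated for 6 hours before compound addition. After a 17.5-hour exposure at 37 C, live-cell protease activity was measured by CellTiter-Fluor fluorescence following 30 minutes of incubation.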
# [7] = qHTS assay to identify small molecule antagonists of the estrogen related receptor signaling pathway with the pleiotropic PPARgamma coactivator (PGC) cell viability counter screen (AID 1224822;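 also: series mostly up to about 46 µM; viability read after 17.5 h compound exposure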)
# How it was run: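 Seed PGC/ERR cells (2,000/well); incubate 6 h at 37 C/5% CO2; pin-transfer compounds in DMSO; incubate 17.5 h at 37 C; add CellTiter-Fluor; after 30 min read fluorescence.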
# [8] = qHTS assay to identify small molecule agonists of the constitutive androstane receptor (CAR) signaling pathway - cell viability counter screen (AID 1224836); also: nearly all actives have a fitted effect of over 45% in size; also: potency is read from the fitted curve at half-maximal effect; as to viability change, negative = cytotoxic: series mostly up to about 92 µM
# How it was run: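 HepG2 cells stably carrying hCAR and a CYP2B6-2.2kb reporter were plated 4 h, then given compounds at 15 concentrations plus PK11195 (final 0.75 uM). After 23 h at 37 C, viability was read by CellTiter-Fluor fluorescence.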
# [9] = qHTS assay to identify small molecule agonists of the AP-1 signaling pathway (AID 1159526; calls by dose curve)
# [10] = target: Retinoic acid receptor RXR-alpha (Homo sapiens) (UniProt P19793); assay: qHTS assay to identify small molecule agonists of the RXR signaling pathway (AID 1159527; calls by dose curve; also: nearly all actives have a fitted effect of over 35% in size)
# How it was run: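 GeneBLAzer RXR-alpha-UAS-bla HEK 293T cells in medium with 2% charcoal-stripped FBS, pre-incubated 5 hr at 37 C, then exposed to compounds 16 hr. Beta-lactamase reporter read by FRET substrate, 2 hr room temperature, 460/530 nm emission.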
# [11] = qHTS assay to identify small molecule antagonists of the estrogen related receptor (ERR) signaling pathway from Tox21 library - cell viability counter screen (AID 1224834); also: nearly all actives have a fitted effect of over 30% in size; also: potency is read from the fitted curve at half-maximal effect
# How it was run: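 Cytotoxicity of test substances is gauged in the same ERR cells used for the antagonist screen, after 17.5 h of compound treatment at 37 C, by CellTiter-Fluor fluorescence measured after 30 min.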
# [12] = target: Nuclear receptor ROR-gamma (Homo sapiens) (UniProt P51449); assay: qHTS assay to identify small molecule antagonists of the retinoid-related orphan receptor gamma (ROR-gamma) signaling pathway (AID 1159521; also: nearly all actives have a fitted effect of over 50% in size; also: potency is read from the fitted curve at half-maximal effect)
# How it was run: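 Tet-on RORγ CHO cells carrying a ROR response element–luciferase reporter were pretreated with compounds for 2 h, then induced with 1 uM (final) doxycycline hyclate for 16 h at 37 C. Antagonism was read as decreased ONE-Glo luminescence.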
# [13] = qHTS assay to identify small molecule antagonists of the retinoic acid receptor (RAR) signaling pathway (AID 1159552; also: nearly all actives have a fitted effect of over 50% in size; also: potency is read from the fitted curve at half-maximal effect)
# How it was run: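 RARE-luc C3RL4 cells; cpds + 1 uM (final) retinol, 6 hr, 37 C/5% CO2; luciferase reagent, 30 min RT, luminescence readout. Inhibitors of retinol-driven signal scored.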
# [14] = qHTS assay to identify small molecule antagonists of the estrogen related receptor (ERR) signaling pathway (AID 1224819; also: nearly all actives have a fitted effect of over 50% in size; also: potency is read from the fitted curve at half-maximal effect)
# How it was run: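 Compounds dissolved in DMSO were pin-transferred onto ERR cells that had been plated 6 h earlier, and cells were then incubated 18 h at 37 C; signal was luciferase luminescence via One-Glo.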
# [15] = qHTS assay to identify small molecule agonists of the estrogen related receptor (ERR) signaling pathway (AID 1224820)
# How it was run: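 ERR reporter cells (NTP line) plated 2,000/well, incubated 6 h at 37 C/5% CO2, then pinned with compounds in DMSO and held 18 h at 37 C. One-Glo added; luminescence read after 30 min at room temperature.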
# [16] = qHTS assay to identify small molecule agonists of the estrogen related receptor signaling pathway with the pleiotropic PPARgamma coactivator (PGC) (AID 1224823)
# How it was run: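 PGC/ERR reporter cells were seeded, rested 6 h at 37 C/5% CO2, then exposed to compounds in DMSO by pin transfer for 18 h at 37 C. Luciferase activity was read as luminescence after One-Glo reagent and 30 min at room temperature.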
# [17] = qHTS assay to identify small molecule agonists of the retinoic acid receptor (RAR) signaling pathway (AID 1159553)
# How it was run: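 Agonist activity was scored in C3RL4 cells bearing a retinoic acid response element luciferase construct. Cells were treated with compounds for 6 hr at 37 C, and luciferase signal was measured as luminescence.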
# [18] = target: Luciferin 4-monooxygenase (Photinus pyralis) (UniProt P08659); assay: qHTS assay to identify small molecule inhibitors of firefly luciferase (AID 1224835); also: nearly all actives have a fitted effect of over 25% in size; also: potency is read from the fitted curve at half-maximal effect
# How it was run: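 Biochemical qHTS: compounds run as interplate titrations against purified firefly enzyme, with D-luciferin and ATP each at its KM concentration. Light output recorded by CCD imaging.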
# [19] = system: estrogen-related receptor alpha (ERRalpha) with PGC-1alpha coactivator, human; assay: qHTS assay to identify small molecule antagonists of the estrogen related receptor signaling pathway with the pleiotropic PPARgamma coactivator (PGC) (AID 1224821; calls by dose curve)
# How it was run: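 Cells engineered for PGC/ERR signalling (line from NTP) were plated 6 h at 37 C/5% CO2, then exposed to DMSO-dissolved compound for 18 h at 37 C. Luciferase activity was read by One-Glo luminescence after 30 min at room temperature.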
# Retinoic acid receptor RXR-alpha (Homo sapiens), sequence (P19793 whole entry, looked up): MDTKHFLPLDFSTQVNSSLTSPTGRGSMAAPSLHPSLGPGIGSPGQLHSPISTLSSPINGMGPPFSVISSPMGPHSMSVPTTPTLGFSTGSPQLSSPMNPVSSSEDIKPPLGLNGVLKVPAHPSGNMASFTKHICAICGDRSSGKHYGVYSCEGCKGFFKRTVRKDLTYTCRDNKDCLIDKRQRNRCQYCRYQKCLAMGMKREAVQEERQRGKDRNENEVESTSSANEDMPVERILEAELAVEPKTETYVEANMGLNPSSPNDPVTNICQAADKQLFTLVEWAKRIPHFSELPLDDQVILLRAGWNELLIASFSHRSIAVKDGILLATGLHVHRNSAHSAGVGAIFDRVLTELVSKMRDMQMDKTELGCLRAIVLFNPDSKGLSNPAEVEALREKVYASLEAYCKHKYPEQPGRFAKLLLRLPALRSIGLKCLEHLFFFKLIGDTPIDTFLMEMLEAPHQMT
# Luciferin 4-monooxygenase (Photinus pyralis), sequence (P08659 whole entry, looked up): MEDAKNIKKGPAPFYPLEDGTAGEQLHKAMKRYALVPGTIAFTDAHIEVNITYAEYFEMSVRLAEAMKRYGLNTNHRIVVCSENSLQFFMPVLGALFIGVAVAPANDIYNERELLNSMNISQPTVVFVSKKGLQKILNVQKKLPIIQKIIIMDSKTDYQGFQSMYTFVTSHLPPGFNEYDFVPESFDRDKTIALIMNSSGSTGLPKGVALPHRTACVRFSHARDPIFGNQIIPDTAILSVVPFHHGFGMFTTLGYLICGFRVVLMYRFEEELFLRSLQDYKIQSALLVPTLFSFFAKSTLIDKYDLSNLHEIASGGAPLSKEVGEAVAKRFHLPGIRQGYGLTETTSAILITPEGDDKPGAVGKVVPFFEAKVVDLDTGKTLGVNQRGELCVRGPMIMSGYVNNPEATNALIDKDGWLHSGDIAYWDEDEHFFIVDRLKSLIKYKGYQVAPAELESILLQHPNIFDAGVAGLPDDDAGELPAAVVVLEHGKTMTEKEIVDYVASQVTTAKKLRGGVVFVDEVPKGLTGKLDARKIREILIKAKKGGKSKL
smiles,measurement,setting,value
CN(C)CCCN1c2ccccc2CCc2ccccc21,Potency,[1],inactive
same,Potency,[2],inactive
same,Potency,[3],inactive
same,Potency,[4],inactive
same,Potency,[5],inactive
same,Potency,[6],inactive
same,Potency,[7],inactive
same,Potency,[8],30.6 µM (active)
CN1[C@@H]2CC[C@@H]1CC(OC(=O)C(CO)c1ccccc1)C2 (stereo partly specified),Potency,[1],inactive
same,Potency,[2],inactive
same,Potency,[3],inactive
same,Potency,[9],inactive
same,Potency,[10],inactive
same,Potency,[5],inactive
same,Potency,[11],inactive
same,Potency,[8],inactive
O=C1c2c(O)ccc(O)c2C(=O)c2c(NCCNCCO)ccc(NCCNCCO)c21,Potency,[1],inactive
same,Potency,[2],23.7 µM (active)
same,Potency,[12],inactive
same,Potency,[13],0.119 µM (active)
same,Potency,[6],inactive
same,Potency,[14],1.44 µM (active)
same,outcome,[15],inactive
same,outcome,[16],inactive
same,Potency,[11],3.35 µM (active)
same,Potency,[8],3.76 µM (active)
Brc1ccccc1-c1ccccc1,Potency,[1],41.3 µM (active)
same,Potency,[2],inactive
same,Potency,[12],inactive
same,Potency,[3],inactive
same,Potency,[10],inactive
same,Potency,[5],inactive
same,Potency,[17],inactive
same,Potency,[6],inactive
same,Potency,[14],inactive
same,outcome,[15],inactive
same,outcome,[16],inactive
same,Potency,[11],inactive
same,Potency,[8],inactive
Clc1ccc(C(c2ccccc2Cl)C(Cl)Cl)cc1 (stereo unspecified),Potency,[1],49 µM (active)
same,Potency,[2],inactive
same,Potency,[12],inactive
same,Potency,[3],43.6 µM (active) and 23.9 µM (active)
same,Potency,[4],34.7 µM (active) and 23.9 µM (active)
same,Potency,[5],inactive
same,Potency,[13],54.5 µM (active)
same,Potency,[6],inactive
same,Potency,[11],inactive
same,Potency,[18],inactive
same,Potency,[8],inactive
CC(C)(c1cc(Br)c(O)c(Br)c1)c1cc(Br)c(O)c(Br)c1,Potency,[1],48.8 µM (active) and 15.5 µM (active)
same,Potency,[2],60.9 µM (active)
same,Potency,[3],48.8 µM (active) and 48.9 µM (active)
same,Potency,[10],inactive
same,Potency,[5],inactive
same,Potency,[13],inactive
same,Potency,[17],inactive
same,Potency,[11],inactive
same,Potency,[18],79.4 µM (active) and inactive
same,Potency,[8],inactive
CCCCCCOc1cc(C)c(O)c(C)c1C,Potency,[1],55.6 µM (active)
same,Potency,[2],61.9 µM (active)
same,Potency,[12],49.2 µM (active)
same,Potency,[3],44.2 µM (active)
same,Potency,[4],35.1 µM (active)
same,Potency,[11],61.9 µM (active)
same,Potency,[8],inactive
O=C(NO)c1ccccc1,Potency,[1],inactive
same,Potency,[2],inactive
same,Potency,[12],inactive
same,Potency,[3],inactive
same,Potency,[5],inactive
same,Potency,[13],inactive
same,Potency,[17],inactive
same,Potency,[6],inactive
same,outcome,[15],inactive
same,outcome,[19],inactive
same,Potency,[7],inactive
same,outcome,[16],inactive
same,Potency,[8],inactive
CSc1ccc2c(c1)N(CCC1CCCCN1C)c1ccccc1S2 (stereo unspecified),Potency,[1],43.5 µM (active)
same,Potency,[2],48.4 µM (active) and inactive
same,Potency,[12],27.2 µM (active) and inactive
same,Potency,[3],43.5 µM (active) and inactive
same,Potency,[4],19.4 µM (active) and 26.8 µM (active)
same,Potency,[5],60.9 µM (active)
same,Potency,[13],24.2 µM (active) and 29.8 µM (active)
same,outcome,[15],inactive
same,Potency,[11],43.1 µM (active) and 33.5 µM (active)
same,Potency,[8],48.4 µM (active)
Cc1cc2c(C(C)C)c(O)c(O)c(C=O)c2c(O)c1-c1c(C)cc2c(C(C)C)c(O)c(O)c(C=O)c2c1O,Potency,[1],10.7 µM (active)
same,Potency,[2],26.6 µM (active)
same,Potency,[12],10.6 µM (active)
same,Potency,[3],inactive
same,Potency,[4],21.3 µM (active)
same,Potency,[5],inactive
same,Potency,[13],inactive
same,Potency,[17],inactive
same,Potency,[6],10.2 µM (active)
same,Potency,[14],2.76 µM (active)
same,outcome,[15],inactive
same,outcome,[16],inactive
same,Potency,[11],13.3 µM (active)
same,Potency,[18],inactive
COc1cc(C(=O)NS(=O)(=O)c2ccccc2C)ccc1Cc1cn(C)c2ccc(NC(=O)OC3CCCC3)cc12,Potency,[1],inactive
same,Potency,[2],inactive
same,Potency,[12],inactive
same,Potency,[4],inactive
same,Potency,[5],inactive
same,Potency,[13],inactive
same,Potency,[17],inactive
same,Potency,[11],inactive
same,Potency,[18],27.5 µM (active)
same,Potency,[8],inactive
O=C(O)CCn1c2c(c3ccccc31)C[C@H](NS(=O)(=O)c1ccc(F)cc1)CC2,Potency,[1],inactive
same,Potency,[2],inactive
same,Potency,[3],inactive
same,Potency,[4],inactive
same,Potency,[5],inactive
same,Potency,[11],inactive
same,Potency,[18],inactive
same,Potency,[8],inactive
CC=O,Potency,[1],16.2 µM (active)
same,Potency,[2],63.9 µM (active)
same,Potency,[12],2.02 µM (active)
same,Potency,[4],14.4 µM (active)
same,Potency,[13],25.5 µM (active)
same,Potency,[11],28.6 µM (active)
same,Potency,[18],inactive
S=C(SSSSSSC(=S)N1CCCCC1)N1CCCCC1,Potency,[1],inactive
same,Potency,[12],0.239 µM (active)
same,"viability change, negative = cytotoxic",[3],2.16% [at 15.8 µM] (inactive)
same,Potency,[4],0.606 µM (active)
same,"activity, negative = inhibition",[13],-10.6% [at 19 µM] (inactive)
same,Potency,[18],6.22 µM (active)
same,Potency,[8],8.48 µM (active)
CC(C)(C)CC(C)(C)c1ccccc1O,Potency,[1],49.2 µM (active)
same,Potency,[2],61.4 µM (active)
same,Potency,[12],68.9 µM (active)
same,Potency,[3],43.9 µM (active)
same,Potency,[4],39.1 µM (active)
same,Potency,[5],54.8 µM (active)
same,Potency,[13],27.4 µM (active)
same,Potency,[8],inactive
CCOC(=O)[C@@](C)(N)Cc1ccc(O)c(O)c1,Potency,[1],inactive
same,Potency,[2],inactive
same,Potency,[9],inactive
same,Potency,[5],inactive
same,Potency,[11],inactive
same,Potency,[18],inactive
same,Potency,[8],inactive
Cc1occc1SSc1ccoc1C,Potency,[1],inactive
same,Potency,[12],inactive
same,Potency,[3],inactive
same,Potency,[4],inactive
same,Potency,[5],inactive
same,Potency,[18],inactive
same,Potency,[8],inactive
CCN=c1cc2oc3cc(NCC)c(C)cc3c(-c3ccccc3C(=O)OCC)c-2cc1C,Potency,[1],24.5 µM (active) and 38.9 µM (active)
same,Potency,[2],27.2 µM (active) and 24.3 µM (active)
same,Potency,[12],3.84 µM (active) and 6.86 µM (active)
same,Potency,[4],38.8 µM (active) and 49 µM (active)
same,Potency,[5],60.9 µM (active) and 48.6 µM (active)
same,Potency,[13],24.2 µM (active) and 24.3 µM (active)
same,Potency,[11],272 nM (active) and 243 nM (active)
same,Potency,[18],inactive
